Screening results deposited in PubChem by National Center for Advancing Translational Sciences (NCATS).
Compounds with a hit are over-represented: about 1.2% of the library has one in this group of screens.
Tb PGK inh – blocks T. brucei phosphoglycerate kinase; P07378; PGK/GAPDH coupled, Kinase-Glo luminescence, 60 min; Potency, µM (series often up to 57.5 µM), for inactives: at the highest dose activity change, negative = inhibition, most hits filed as inhibitors; hit rate 0.043% among 380,000; AID 602233; further: potency means the concentration at half of the fitted maximal effect; nearly all actives have a fitted effect of over 60% in size
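Luminescent ATP detection (Kinase-Glo Plus) follows a 60-minute room-temperature incubation, with wells lacking PGK as controls. Buffer: 100 mM TEA (pH 7.6), 5 mM MgCl2, 0.01% Tween-20. Coupling enzyme GAPDH (100 nM final) supplies unstable 1,3-BPG in-well.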
KCNH2 WT inh – blocks the wildtype human KCNH2 potassium channel; U2OS, BacMam KCNH2, thallium flux FluxOr; stronger effect = lower value; AID 720551; Q12809; activity change, % at 1.84 µM; hit rate 0.37% among 340,000;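 active means maximum activity change below -70%; inconclusive means maximum activity change between -70% and -50%; inactive means maximum activity change above -50%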
Target sequence (Q12809 whole entry, looked up): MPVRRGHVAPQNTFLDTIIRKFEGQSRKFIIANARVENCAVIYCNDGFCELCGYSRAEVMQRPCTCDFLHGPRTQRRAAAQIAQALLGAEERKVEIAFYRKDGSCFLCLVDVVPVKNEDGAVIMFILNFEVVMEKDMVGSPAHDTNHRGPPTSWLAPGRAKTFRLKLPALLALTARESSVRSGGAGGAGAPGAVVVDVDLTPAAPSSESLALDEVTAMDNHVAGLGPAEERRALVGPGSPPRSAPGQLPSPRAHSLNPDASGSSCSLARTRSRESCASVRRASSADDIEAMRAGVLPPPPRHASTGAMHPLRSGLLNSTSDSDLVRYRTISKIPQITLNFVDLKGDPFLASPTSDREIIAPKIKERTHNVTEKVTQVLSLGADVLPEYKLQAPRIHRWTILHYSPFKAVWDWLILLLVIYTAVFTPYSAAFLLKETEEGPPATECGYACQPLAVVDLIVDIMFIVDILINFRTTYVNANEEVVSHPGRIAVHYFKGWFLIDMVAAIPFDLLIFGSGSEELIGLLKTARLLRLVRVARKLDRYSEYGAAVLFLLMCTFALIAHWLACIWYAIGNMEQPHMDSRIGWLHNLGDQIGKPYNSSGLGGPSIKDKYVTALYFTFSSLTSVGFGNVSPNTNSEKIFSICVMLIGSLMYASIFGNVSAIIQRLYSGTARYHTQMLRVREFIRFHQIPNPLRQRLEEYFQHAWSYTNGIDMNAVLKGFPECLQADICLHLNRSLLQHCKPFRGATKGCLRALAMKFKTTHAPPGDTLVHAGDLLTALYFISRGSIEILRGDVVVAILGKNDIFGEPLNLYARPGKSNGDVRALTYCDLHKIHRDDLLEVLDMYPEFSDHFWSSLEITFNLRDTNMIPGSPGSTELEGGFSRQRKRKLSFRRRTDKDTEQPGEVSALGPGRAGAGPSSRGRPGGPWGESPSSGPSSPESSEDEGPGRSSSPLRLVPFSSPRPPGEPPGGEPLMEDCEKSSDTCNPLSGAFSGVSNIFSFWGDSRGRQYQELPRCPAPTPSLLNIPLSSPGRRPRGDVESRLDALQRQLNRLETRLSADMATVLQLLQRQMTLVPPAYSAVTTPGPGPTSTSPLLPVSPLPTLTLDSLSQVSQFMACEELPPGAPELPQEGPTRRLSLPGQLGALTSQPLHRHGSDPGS
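U2OS cells were transduced with wild-type KCNH2 virus (2.03 x 10^8 / mL) for 4 h at room temperature, then cultured overnight at 37 C. Thallium flux was read with FluxOr dye. Rate constants were normalized to DMSO controls.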
GCN5L2 inh – blocks human GCN5L2 histone acetyltransferase | GCN5L2 HAT assay, ThioGlo1 CoA-SH fluorescence | Potency, µM (doses to about 58.9 µM), inactives show at the top dose activity change, negative = inhibition, actives largely listed as inhibitors | AID 504327 | hit rate 0.21% among 390,000; further: potency means the concentration at half of the fitted maximal effect
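qHTS, 1536-well. 20nM enzyme, pH 7.5 HEPES/EDTA/Tween-20 buffer; 15 min compound preinc., RT. Start: 75uM H3(1-25), 70uM AcCoA, 50uM ThioGlo1. Read Ex340/Em540 at t=0 (autofluorescence flag) and t=20 min.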
Pin1 inhibitor – human Pin1 inhibition. Q13526. Potency, µM (series often up to 115 µM), for inactives: at the top dose activity, negative = inhibition, most hits filed as inhibitors. hit rate 0.009% among 390,000. Pin1 FP peptide displacement, HiFluor488, 10 min; active means well fitted inhibition curve with a large enough effect in the polarisation, with a control signal flat, not every such curve was filed as active; inconclusive means small, poorly fitted or top-dose-only effect, or effect the other way, or a change in a side signal; inactive means no such curve, though single readings can be large or run the other way; the % refers to the polarisation; further: potency means the concentration at half of the fitted maximal effect
RGS4 inh – human RGS4 inhibition. Potency, µM (top dose mostly 114 µM), for the others: at the top dose activity change, negative = inhibition, usual class: inhibitors. Transcreener GDP fluorescence polarization, RGS4-accelerated GTP hydrolysis. AID 504845. hit rate 0.039% among 390,000; further: potency means the concentration at half of the fitted maximal effect; nearly all actives have a fitted effect of over 75% in size
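MLSMR compounds (23 nl, pin-transferred) preincubated 10 min at room temperature with a 500nM (2x) first reagent, then RGS4 at 900nM (2x) plus Transcreener GDP mix added; fluorescence polarization (620/688 nm) read before and after 90 min at 30 °C.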
KCNH2 3.1 block – inhibitors of human KCNH2 3.1 potassium channel isoform; activity change, % (tested at about 1.8 µM); hit rate 0.95% among 340,000; U2OS KCNH2 3.1, thallium flux FluxOr; stronger effect = lower value;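 active means maximum activity change below -70%; inconclusive means maximum activity change from -70% to -50%; inactive means maximum activity change above -50%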;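 further: thallium influx rate constant from kinetic fluorescence after stimulation buffer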
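Thallium flux read-out: FluxOr dye with Red40 quencher in HBSS/HEPES, 45 min at RT. Rate constants from kinetic reads were normalized to positive and negative DMSO controls. Cells: U2OS virally expressing the 3.1 isoform.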
Starred values were filed as active, the others as inactive; ! = not active in a repeat; [ ] = remark or other dose. Unless noted, the call rests on the fitted dose curve; in most records, active means well fitted curve in the direction sought with a large enough effect; inconclusive means small, poorly fitted or top-dose-only effect, or another doubt; inactive means no such curve, though single readings can be large; an effect the other way counts as inactive or inconclusive. On the % scale 0 is the no-effect control and ±100 the full control effect.

For Fc1ccc(C(OCCN2CCCC2)c2ccc(Br)cc2)cc1 (stereo not drawn) the results were Tb PGK inh -3.1%, KCNH2 WT inh inconclusive, GCN5L2 inh 0.1%, Pin1 inhibitor -0.3%, RGS4 inh 6.3% and KCNH2 3.1 block -72.3*.
For C[N+]1(C)C2CC[C@H]1CC(OC(=O)[C@@H](CO)c1ccccc1)C2 (stereo partly drawn) the results were GCN5L2 inh 6.6%.
For CS(=O)(=O)c1ccc(C2=C(CNC(=O)c3cccs3)[C@H]3CC[C@@H](C2)N3Cc2ccccc2)cc1 the results were Tb PGK inh 4.7%, KCNH2 WT inh inconclusive and KCNH2 3.1 block -0.7.
`CN(CC(=O)O)C(=O)[C@H](Cc1ccccc1)NC(=O)[C@@H](CCCN=C(N)N)NC(=O)[C@@H](N)Cc1ccc(O)cc1` gave GCN5L2 inh -19.3%.
`Cc1ccc(OCC(=O)N2CCCC(N3CCN(c4ccc(F)cc4)CC3)C2)cc1` (stereo not drawn) gave Tb PGK inh -7.6%, KCNH2 WT inh -43.3, GCN5L2 inh -1.7%, Pin1 inhibitor 0.7%, RGS4 inh -7.9% and KCNH2 3.1 block -86.2*.
CC(=O)c1cccc(NC(=O)CSc2ncc3c(n2)-c2cc(Cl)ccc2N(Cc2ccccc2)S3(=O)=O)c1 was read as Tb PGK inh -9.4%, GCN5L2 inh -23.3%, Pin1 inhibitor 45.4% and RGS4 inh -47.9%.
For COC[C@H]([C@@H](O)[C@@H](O)C(=O)NCC[C@@H](C)c1nc(/C=C/C[C@H]2OC3(C[C@H](O)[C@H]2C)OC([C@@H](C[C@@H](O)[C@@H](C)[C@@H](O)[C@@H](C)/C=C(C)/C(C)=C/C=C/C(C)=C\C#N)OC)[C@@H](OP(=O)(O)O)C3(C)C)co1)N(C)C (stereo partly drawn) the results were GCN5L2 inh 8.8% and RGS4 inh inactive.
Screening CC[N+](CC)(CC)CCOc1cccc(OCC[N+](CC)(CC)CC)c1OCC[N+](CC)(CC)CC returned Tb PGK inh -2.1%, KCNH2 WT inh -4.8, GCN5L2 inh 12.6µM*, Pin1 inhibitor -12.6%, RGS4 inh inconclusive and KCNH2 3.1 block -29.6.
`NCC(O)c1cc(O)c(O)cc1F` (stereo not drawn) gave Tb PGK inh 0.5%, KCNH2 WT inh 1.0, GCN5L2 inh 0.5%, Pin1 inhibitor inconclusive, RGS4 inh 18.9µM*! and KCNH2 3.1 block -24.4.
Fc1ccc(C(OCCN2CCCC2)c2ccc(F)cc2)cc1 was read as Tb PGK inh 1.3%, KCNH2 WT inh 7.9, GCN5L2 inh -3.0%, Pin1 inhibitor 6.6%, RGS4 inh 15.7% and KCNH2 3.1 block -76.7*.
For Fc1ccc(C(OCCN2CCN(CCCc3ccccc3)CC2)c2ccc(F)cc2)cc1 the results were Tb PGK inh 4.5%, GCN5L2 inh -8.0%, Pin1 inhibitor 3.2% and RGS4 inh 37.7µM*!.
`COc1ccccc1OCC(=O)N1CCCC(N2CCN(c3ccc(F)cc3)CC2)C1` (stereo not drawn) gave Tb PGK inh 2.7%, KCNH2 WT inh 18.6, GCN5L2 inh 1.0%, Pin1 inhibitor 1.3%, RGS4 inh -16.4% and KCNH2 3.1 block 2.1.
O=C(O)C1=CCCN(CCOC(c2ccc(C(F)(F)F)cc2)c2ccc(C(F)(F)F)cc2)C1 was read as GCN5L2 inh -22.7%[0.501 µM].
O=C1CC2OCC=C3CN4CC[C@]56c7ccccc7N1C5C2[C@H]3C[C@H]46 (stereo partly drawn) was read as GCN5L2 inh -6.8% and RGS4 inh 160.0%[56.9 µM].
O=C(Oc1ccccc1)N1CCC[C@@]2(CCN(Cc3ccccc3)C2)C1 was read as GCN5L2 inh -22.4%.
c1ccc(CCCN2CCN(CCOC(c3ccccc3)c3ccccc3)CC2)cc1 was read as Tb PGK inh -5.5%, KCNH2 WT inh inconclusive, GCN5L2 inh -5.4%, Pin1 inhibitor -0.2%, RGS4 inh 1.1%[56.9 µM] and KCNH2 3.1 block -117.0*.
Screening COc1ccccc1N1C(=O)NC(=O)C2(Cc3cc(C)ccc3N(C)C2)C1=O (stereo not drawn) returned Tb PGK inh inactive, KCNH2 WT inh -124.2*, GCN5L2 inh 1.4%, Pin1 inhibitor -4.5%, RGS4 inh -40.8% and KCNH2 3.1 block 0.1.
Cc1cc(Cl)ccc1C(=O)C1CCCN(C2CCSCC2)C1 (stereo not drawn) was read as Tb PGK inh -3.1%, KCNH2 WT inh -34.0, GCN5L2 inh -0.7%, Pin1 inhibitor -3.6%, RGS4 inh -15.4% and KCNH2 3.1 block -87.0*.
Screening C[C@H]1CC[C@@H]2[C@@H](C)[C@H]3C(C[C@H]4C5CC[C@H]6C[C@@H](O)CC[C@]6(C)C5CC[C@]34C)N2C1 (stereo partly drawn) returned Pin1 inhibitor 1.6% and RGS4 inh 3.0%.
For O=C(c1ccccc1)N1CCN(CCc2ccccc2)CC1 the results were Tb PGK inh -4.0%, KCNH2 WT inh 4.5, GCN5L2 inh 1.9%, Pin1 inhibitor 0.3%, RGS4 inh 57.2% and KCNH2 3.1 block -0.8.
Screening CS(=O)(=O)c1ccc(C2=C(CNC(=O)c3cccs3)[C@H]3CC[C@@H](C2)N3Cc2ccco2)cc1 returned Tb PGK inh 0.8%, KCNH2 WT inh -41.4 and KCNH2 3.1 block -93.8*.
Screening COc1ccc(OCC(=O)N2CCCC(N3CCN(c4ccccc4C)CC3)C2)cc1 (stereo not drawn) returned Tb PGK inh 5.9%, KCNH2 WT inh 16.0, GCN5L2 inh -4.6%, Pin1 inhibitor -10.4%, RGS4 inh -22.0% and KCNH2 3.1 block -74.3*.
CC[C@@H](CO)NC(=O)[C@H]1C=C2c3cccc4c3c(cn4C)C[C@H]2N(C)C1 was read as GCN5L2 inh -21.8% and RGS4 inh inactive.
O=C(c1ccc(C(F)(F)F)cc1)C1CCCN(C2CCSCC2)C1 (stereo not drawn) was read as Tb PGK inh 14.3%, KCNH2 WT inh -37.9, GCN5L2 inh -4.0%, Pin1 inhibitor -3.9%, RGS4 inh 2.0% and KCNH2 3.1 block -35.7.
`Fc1ccc(C(OCCN2CCN(C/C=C/c3ccccc3)CC2)c2ccc(F)cc2)cc1` gave GCN5L2 inh -17.9%.
O=C(NCC1=C(c2ccc3ccccc3c2)C[C@@H]2CC[C@H]1N2Cc1ccco1)c1ccc([N+](=O)[O-])cc1 was read as Tb PGK inh -0.9%, KCNH2 WT inh -40.7 and KCNH2 3.1 block -98.9*.
`CCN(CC)CCCCN1c2ccccc2Oc2ccc(Cl)cc21` gave GCN5L2 inh 0.0%.
